Data taken from PubChem BioAssay (NCI).
Compounds without any hit were thinned out: in the full panel of roughly 83,000, 20% have a hit.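 Each cell line was grown in a 96-well plate and treated with one concentration of compound for 48 hours. Values below 10 were considered active.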 Unmarked numbers belong to inactive results. The source made the active and inactive calls.

Tested on: NCI-H23 lung
Experiment: NCI-60 one-dose screen, 48 h (100 = growth as untreated, 0 = no growth, -100 = all killed)
Conditions: 10 µM unless noted

Row | SMILES | growth
1 | COc1ccc2c(c1)C(=Nc1cc(OC)c(OC)c(OC)c1)C(=O)N2 | 96.6%
2 | CC(=O)N1N=C(c2ccc(Cl)cc2)CC1c1c(C)nn(-c2ccccc2)c1N(C)Cc1ccccc1 (stereo not given) | 78.3%
3 | C=C1CCC2C(C)(COC(=O)CC)C(OC(=O)CC)CCC2(C)C1C/C=C1/C(=O)OCC1OC(=O)CC (stereo not given) | 57.4%
4 | COCCOCCOCCOCCOc1ccc2c(c1)C(=O)c1nc3ncccc3c(=O)n1-2 | -40.1% (active)
5 | CCCCN1c2nc3ccccc3cc2Sc2cc3ccccc3nc21 | 97.6%
6 | Nc1ccn(C2O[C@H](CO)[C@@H](O)[C@@H]2O)c(=O)n1 (stereo not given in full) | 28.2%
7 | COc1ccc(C(=O)/C=C/c2ccc(C)cc2)cc1OC | 78.3%
8 | Cc1cc(=O)[nH]c(/C(=N/Nc2ccccc2)C(=O)c2ccc(Cl)cc2)n1 | 105%
9 | Cc1ccc2nc3c(n2c1)C(=O)C(=O)c1ccccc1-3 | -12.4% (active)
10 | O=c1[nH]c(N2CCC(Cc3ccccc3)CC2)nc2sc3c(c12)CCCC3 | 95.9%
11 | CSc1nc(-c2ccc(O)cc2O)c2c(=O)[nH]c(Nc3ccc(S(=O)(=O)Nc4nc(C)cc(C)n4)cc3)nc2n1 | 105%
12 | Oc1ccccc1/C=N/N1CCCCCC1 | 101%
13 | Cc1ccc(/C=C(/C#N)n2nnc3ncccc32)cc1 | -1.23% (active)
14 | CN1CCN(c2nc3scc(-c4ccccc4)c3c(=O)[nH]2)CC1 | 100%
15 | Nc1ccccc1C#Cc1ccccc1C#Cc1ccc(OCCCCCCOc2ccc(C#Cc3ccccc3C#Cc3ccccc3N)cc2)cc1 | 95.3%
